The structures appear in SMILES notation. Where “and” joins values, the source holds several entries; their conditions need not be identical. Equal entries are not always repeated. Results filed as inconclusive are left out. More than one record can exist for a structure, and the calls need not agree. Calls of active or inactive are those of the source. Calls come from the whole dose curve; as a rule, active = well fitted curve in the direction sought with a large enough effect; inconclusive = small, poorly fitted or top-dose-only effect, or another doubt; inactive = no such curve, though single readings can be large; an effect the other way counts as inactive or inconclusive.

The nature of assay [1]: Viability qHTS for spleen associated tyrosine kinase inhibitor (SYKi) naive MV4-11 cells (AID 1963823). Note: nearly all actives have a fitted effect of over 40% in size. In short, it runs like this: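 SYKi-naive MV4-11 AML cells, 500 per well, were exposed to library compounds for 72 hr at 37 C, 5% CO2. Viability was then read by CellTiter-Glo luminescence after 10 min at room temperature.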
Assay [2] can be described thus: Viability qHTS for spleen associated tyrosine kinase inhibitor (SYKi) drug resistant MV4-11 cells (AID 1963824). Note: nearly all actives have a fitted effect of over 35% in size. In short, it runs like this:
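SYK inhibitor-resistant MV4-11 AML cells, 500 per well, added to predispensed compounds and incubated 72 hr at 37 C, 5% CO2. Viability measured by CellTiter-Glo luminescence after 10 min at room temperature.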
For orientation: Quantitative high-throughput screening tests each substance at several concentrations.

The nature of assay [3]: Cellular viability qHTS for adrenocortical cancer (ACC) cell line SW-13 (AID 1963989).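 For activity (max response): cells grown in serum-free medium with ITS supplement; % is set by controls: 0 for no effect and ±100 for the full control effect.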 Note: nearly all actives have a fitted effect of over 65% in size. The settings on record: SW-13 ACC cells viability, CellTiter-Glo, 48 h; activity (max response): stronger effect = lower value. In short, it runs like this: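 SW-13 cells in ITS-supplemented serum-free DMEM were plated overnight, then exposed for 48 h at 37C to compound titrations (up to 46 uM final). Viability was read by CellTiter-Glo luminescence; four-parameter logistic fits gave IC50 and efficacy.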

Assay [4] is described as follows: Cellular viability qHTS for adrenocortical cancer (ACC) cell line NCI-H295R (AID 1963990). Note: nearly all actives have a fitted effect of over 60% in size. In short, it runs like this: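 Luminescent ATP read-out (CellTiter-Glo, 20 min RT) after 48 h drug exposure of NCI-H295R cells; a titration up to 46 uM final. Data normalized to doxorubicin (100% inhibition) and DMSO (0%); 4-parameter fit gives IC50, max response.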
Potency is the fitted concentration of half-maximal effect.

For `O[C@@H]1CO[C@H]2[C@@H]1OC[C@@H]2O`, the Potency entry in assay [1], in assay [2] and in assay [4] was “inactive” in each case. Besides, in assay [3], the activity (max response) was -0.327% (inactive).

As for `C[C@]12C[C@H](O)[C@H]3[C@@H](CCC4=CC(=O)CC[C@@]43C)[C@@H]1CC[C@@H]2C(=O)CO`, the Potency entry in assay [1], in assay [2] and in assay [4] was “inactive” throughout. The activity (max response) in assay [3] was 4.71% (inactive).

As for `CNC(=O)c1ccccc1Nc1nc(Nc2ccc3c(c2OC)CCC[C@@H](N2CCN(CCO)CC2)C3)ncc1Cl`, the Potency in assay [1] was 0.366 µM (active); in assay [2], 0.58 µM (active); in assay [3], 15.8 µM (active); in assay [4], 2.82 µM (active).

For `COc1ccc(CNc2nc(N(CCO)CCO)nc3c2ncn3C(C)C)cc1`, the Potency in assay [1] is 4.11 µM (active); in assay [2] it was 5.8 µM (active); in assay [3] it was 8.91 µM (active); in assay [4], 15.8 µM (active).

For the molecule `C[C@H](CCC(=O)O)[C@H]1CC[C@H]2[C@@H]3[C@@H](O)C[C@@H]4C[C@H](O)CC[C@]4(C)[C@H]3CC[C@]12C`, the Potency result in assay [1], in assay [2] and in assay [4] was “inactive” throughout. Further, the activity (max response) in assay [3] was -9.5% (inactive).

`O=C1OC(CN2CCOCC2)CN1/N=C/c1ccc([N+](=O)[O-])o1` (stereo not drawn): the Potency result in assay [1] is “inactive”. Moreover, the Potency in assay [2] is 8.41 µM (active); in assay [4], 16.4 µM (active). Besides, in assay [3], the activity (max response) was -3.41% (inactive).

`COCC(=O)O[C@]1(CCN(C)CCCc2nc3ccccc3[nH]2)CCc2cc(F)ccc2[C@@H]1C(C)C`: the Potency in assay [1] was 21.1 µM (active); in assay [2], 13.3 µM (active); in assay [4], 16.4 µM (active).

For `OCc1ccccc1O[C@@H]1O[C@H](CO)[C@@H](O)[C@H](O)[C@H]1O`, the Potency result in assay [1], in assay [2] and in assay [4] was “inactive” in each case. Moreover, the activity (max response) in assay [3] was -1.84% (inactive).

`CC(C)(C)c1nnc(NS(=O)(=O)c2ccc(N)cc2)s1`: the Potency entry in assay [1], in assay [2] and in assay [4] was “inactive” throughout. In addition, the activity (max response) in assay [3] was -5.75% (inactive).

As to `C[C@@H](O[C@H]1OCCN(Cc2n[nH]c(=O)[nH]2)[C@@H]1c1ccc(F)cc1)c1cc(C(F)(F)F)cc(C(F)(F)F)c1`, the Potency in assay [1] is 16.6 µM (active); in assay [2], 16.6 µM (active); in assay [4], 25.1 µM (active).

With `Cc1c[nH]c2ncnc(N3CCC(CN)(C(=O)Nc4cccc(OC(=O)N(C)C)c4)CC3)c12`, the Potency is 517 nM (active) and 662 nM (active) in assay [1]; 1.3 µM (active) and 1.66 µM (active) in assay [2]; “inactive and 22.4 µM (active)” in assay [4]. Further, the activity (max response) in assay [3] was -9.88% (inactive).

`CSc1ccc(C(=O)c2[nH]c(=O)[nH]c2C)cc1`: the Potency result in assay [1], in assay [2] and in assay [4] was “inactive” throughout. In addition, the activity (max response) in assay [3] was 15.3% (inactive).

As to `C[C@H]1O[C@H](O[C@H]2[C@H](O)[C@@H](O)[C@@H](O[C@H]3[C@H](O)[C@@H](O)C(O)O[C@@H]3CO)O[C@@H]2CO)[C@H](O)[C@@H](O)[C@@H]1N[C@H]1C=C(CO)[C@@H](O)[C@H](O)[C@H]1O` (stereo partly drawn), the Potency entry in assay [1], in assay [2] and in assay [4] was “inactive” in each case. In addition, the activity (max response) in assay [3] was -4.82% (inactive).

As to `CN(C)CCOc1ccc(/C(=C(/CCCl)c2ccccc2)c2ccccc2)cc1`, the Potency is 14.8 µM (active) in assay [1], 13.2 µM (active) in assay [2] and 8.91 µM (active) in assay [4]. The activity (max response) in assay [3] was -6.2% (inactive).

For the molecule `CC(C)(C(=O)O)c1ccc(C(O)CCCN2CCC(C(O)(c3ccccc3)c3ccccc3)CC2)cc1` (stereo not drawn), the Potency entry in assay [1], in assay [2] and in assay [4] was “inactive” in each case. Also, the activity (max response) in assay [3] is -2.55% (inactive).

Consider `COc1cc(C(=O)O)ccc1NC(=O)[C@@H]1N[C@@H](CC(C)(C)C)[C@](C#N)(c2ccc(Cl)cc2F)[C@H]1c1cccc(Cl)c1F`, for which the Potency in assay [1] is 6.61 µM (active); in assay [2], 5.25 µM (active). Also, the activity (max response) in assay [3] is 1.9% (inactive). Moreover, the Potency entry in assay [4] was “inactive”.

On to `N#Cc1cc(NC(=O)C(=O)O)c(Cl)c(NC(=O)C(=O)O)c1`, for which the Potency result in assay [1], in assay [2] and in assay [4] was “inactive” throughout. Further, the activity (max response) in assay [3] is 14% (inactive).

For the molecule `CCN(CC)CCOc1ccc(/C(=C(\Cl)c2ccccc2)c2ccccc2)cc1`, the Potency in assay [1] is 9.44 µM (active) and 8.2 µM (active); in assay [2], 10.6 µM (active) and 10.3 µM (active); in assay [4] it was 7.31 µM (active).

With `CC#C[C@@H](CC(=O)O)c1ccc(OCc2cccc(-c3ccc(C(F)(F)F)cc3)c2)cc1`, the Potency in assay [1] was 18.6 µM (active); in assay [2], 16.6 µM (active); in assay [4] it was 31.6 µM (active).

As for `C[C@@H]1C[C@H](N)C[C@H](c2ccncc2NC(=O)c2ccc(F)c(-c3c(F)cccc3F)n2)C1`, the results for the Potency in assay [1], in assay [2] and in assay [4] were 1.18 µM (active), 2.63 µM (active) and 28.2 µM (active), respectively.

For `CCCS(=O)(=O)c1nc(NC2CC2)cc(-c2ccc3c(ccn3C3CC(C)(C)NC(C)(C)C3)c2)n1`, the figures for the Potency in assay [1], in assay [2] and in assay [4] were 1.75 µM (active), 1.11 µM (active) and 2.18 µM (active), respectively.

On to `COc1cc(OC)cc(N(CCNC(C)C)c2ccc3ncc(-c4cnn(C)c4)nc3c2)c1`, for which the Potency in assay [1] was 5.25 µM (active); in assay [2], 4.11 µM (active); in assay [4], 22.4 µM (active).

Turning to `C=CC(=O)N1CC[C@@H](Oc2nc(Nc3ccc(N4CCC(N5CCN(C)CC5)CC4)cc3)c(C(N)=O)nc2CC)C1`, the figures for the Potency in assay [1], in assay [2] and in assay [4] were 0.0323 µM (active), 0.091 µM (active) and 7.15 µM (active), respectively.

Turning to `CC(=O)NC(Cc1ccccc1)C(=O)O` (stereo not drawn), the Potency result in assay [1], in assay [2] and in assay [4] was “inactive” each time.

For the molecule `COC(=O)C1=C(C)NC(C)=C(C(=O)OCC(C)C)C1c1ccccc1[N+](=O)[O-]` (stereo not drawn), the Potency in assay [1] was 10.6 µM (active); in assay [2] it was 10.6 µM (active); in assay [4], 16.4 µM (active).

In the case of `C=CC(=O)N1CC(N2CCN(C(=O)CNc3cc(C4(C)CC4)c(Cl)cc3O)CC2)C1`, the Potency is 18.6 µM (active) in assay [1], 16.6 µM (active) in assay [2] and 15.8 µM (active) in assay [4].

(Values after PubChem BioAssay (NCATS).)
